# Results filed as inconclusive are left out. Entries that show only a call come without a potency. Activity calls are given as the source filed them. Unless noted, calls follow the shape of the dose curve; as a rule, active = well fitted curve in the direction sought with a large enough effect in the repeat runs; inconclusive = weak or mixed curves; inactive = no such curve, though single readings can be large; an effect the other way counts as inactive or inconclusive. Residues, ends and D or L forms follow the SMILES beside them.
# How the values were obtained:
# [1] = qHTS assay for small molecule agonists of the p53 signaling pathway (AID 651631; calls by dose curve; also: nearly all actives have a fitted effect of over 15% in size; also: potency is read from the fitted curve at half-maximal effect)
# How it was run: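 We treat p53RE-bla HCT-116 cells with compounds for 16 h at 37 °C, add LiveBLAzer B/G FRET substrate for 2 h at room temperature, and measure fluorescence intensity.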
# [2] = qHTS assay for small molecules that induce genotoxicity in human embryonic kidney cells expressing luciferase-tagged ATAD5 (AID 651632); also: nearly all actives have a fitted effect of over 15% in size
# How it was run: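 Luminescence read-out: after 16 hr compound exposure at 37C, ATAD5-luciferase HEK293T cells received Amplite, 30 min RT, then CCD imaging. A rise in signal marks genotoxic stress.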
# [3] = qHTS assay for small molecule agonists of the p53 signaling pathway - cell viability (AID 651633; calls by dose curve; also: nearly all actives have a fitted effect of over 30% in size; also: potency is read from the fitted curve at half-maximal effect)
# How it was run: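 p53RE-bla cells were treated with compound for 16 hours at 37 C. Cytotoxicity was then measured as CellTiter-Glo luminescence after 30 min at room temperature.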
# [4] = qHTS assay for small molecules that induce genotoxicity in human embryonic kidney cells expressing luciferase-tagged ATAD5 - cell viability (AID 651634; calls by dose curve; also: nearly all actives have a fitted effect of over 25% in size; also: potency is read from the fitted curve at half-maximal effect)
# How it was run: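 HEK293T ATAD5-luc cells, 2,000/well; compound 15.5 hr, 37C/5% CO2; CellTiter-Fluor 30 min, 37C; fluorescence read.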
# [5] = qHTS assay for small molecule disruptors of the mitochondrial membrane potential - cell viability (AID 720634; calls by dose curve;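 also: human HepG2 liver cancer cells; nearly all actives have a fitted effect of over 20% in size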)
# How it was run: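 Luminescence from CellTiter-Glo (ATP content) gave viability in HepG2 cells, read in the same wells as the MMP dye assay after 1 hr compound exposure at 37 C.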
# [6] = qHTS assay for small molecule disruptors of the mitochondrial membrane potential (AID 720635); also: potency is read from the fitted curve at half-maximal effect
# How it was run: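 HepG2 cells exposed to compound 1 hr at 37C, then Mito-MPS dye 30 min. Ratio read of aggregate (540/590 nm) versus monomer (490/535 nm) fluorescence.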
# [7] = qHTS assay to test for compound auto fluorescence at 590 nm (red) in HepG2 cells (AID 720674)
# How it was run: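 Seeding: 2,000 HepG2 cells/well, MEM/10% FBS, overnight 37 C. Dosing: compound vs DMSO. Incubation: 1 hr, 37 C, 5% CO2. Read: fluorescence 540 ex/590 em, Rose Bengal sodium as red reference.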
# [8] = qHTS assay to test for compound auto fluorescence at 535 nm (green) in HepG2 cells (AID 720675)
# [9] = qHTS assay to test for compound auto fluorescence at 460 nm (blue) in HEK293 cells (AID 720678)
# How it was run: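 After cell attachment (4-5 hr, 37C), compounds were pinned onto HEK293 monolayers in 10% dialyzed FBS medium. The blue channel (405/460 nm) was read following overnight culture. Equivalency was calculated against triamterene.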
# [10] = qHTS assay to test for compound auto fluorescence at 590 nm (red) in HEK293 cells (AID 720679)
# How it was run: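 Plates of HEK293 cells (10% dialyzed FBS) are treated with 23 nL compound or DMSO vehicle after a 4-5 hr attachment period, incubated overnight at 37C, and read for red fluorescence at 540/590nm.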
# [11] = qHTS assay to test for compound auto fluorescence at 535 nm (green) in HEK293 cells (AID 720680)
# [12] = qHTS assay to test for compound auto fluorescence at 460 nm (blue) in HEK293 cell free culture (AID 720681)
# How it was run: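 Compounds were added to cell-free DMEM with 10% FBS and fluorescence read directly. The blue channel used 405 nm excitation and 460 nm emission, with triamterene as the reference fluorophore.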
# [13] = qHTS assay to test for compound auto fluorescence at 535 nm (green) in HEK293 cell free culture (AID 720682)
# How it was run: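 Green-channel intensity (Ex/Em 485/535 nm) was recorded from compound-treated wells containing only DMEM with 10% FBS. Fluorescein provided the equivalency standard.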
# [14] = qHTS assay to test for compound auto fluorescence at 590 nm (red) in HEK293 cell free culture (AID 720683)
# How it was run: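 Cell-free wells of DMEM with 10% FBS received compound, and intrinsic fluorescence was read at excitation/emission 540/590 nm. Values expressed as equivalence to Rose Bengal sodium.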
# [15] = qHTS assay to test for compound auto fluorescence at 590 nm (red) in HepG2 cell free culture (AID 720684)
# How it was run: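 Rose Bengal sodium served as the reference for red signal. Test compounds were dispensed into serum-containing MEM (10% FBS) without cells, and plates were read at 540/590 nm.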
# [16] = qHTS assay to test for compound auto fluorescence at 460 nm (blue) in HepG2 cell free culture (AID 720685)
# How it was run: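 Cell-free plates of MEM plus 10% FBS received 23 nL compound or DMSO vehicle; blue-channel (405/460 nm) intensity scored against triamterene as reference fluorophore.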
# [17] = qHTS assay to test for compound auto fluorescence at 535 nm (green) in HepG2 cell free culture (AID 720686)
# [18] = qHTS assay to test for compound auto fluorescence at 460 nm (blue) in HepG2 cells (AID 720687)
# How it was run: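 HepG2 cells in MEM with 10% FBS, attached overnight at 37 C, were exposed to compound or DMSO for 1 hr at 37 C, 5% CO2. Blue fluorescence was read at 405/460 nm, with triamterene as reference fluorophore.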
# [19] = target: Glucocorticoid receptor (Homo sapiens) (UniProt P04150); test: qHTS assay to identify small molecule agonists of the glucocorticoid receptor (GR) signaling pathway (AID 720691; active = well fitted activation curve with a large enough effect in the signal ratio in the repeat runs, not every such curve was filed as active; the % refers to the signal ratio; also: potency is read from the fitted curve at half-maximal effect); details: GR-bla HeLa, beta-lactamase reporter ratio, 18 h; activation: at 62.4 µM (top of the series)
# How it was run: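 HeLa GR-bla reporter line; cells pre-incubated 4 h, compound in DMSO 18 h at 37 C; LiveBLAzer B/G FRET substrate 2 h RT; fluorescence intensity read-out.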
# [20] = target: Glucocorticoid receptor (Homo sapiens) (UniProt P04150); test: qHTS assay to identify small molecule antagonists of the glucocorticoid receptor (GR) signaling pathway (AID 720692; active = well fitted inhibition curve with a large enough effect in the signal ratio in the repeat runs, not every such curve was filed as active; the % refers to the signal ratio)
# How it was run: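 Read-out: beta-lactamase FRET substrate fluorescence, 2 h at room temperature, in HeLa cells stably carrying a GRE-driven bla reporter. Compounds were co-incubated with 5 nM dexamethasone agonist (final) for 18 h at 37 C.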
# Glucocorticoid receptor (Homo sapiens), sequence (P04150 whole entry, looked up): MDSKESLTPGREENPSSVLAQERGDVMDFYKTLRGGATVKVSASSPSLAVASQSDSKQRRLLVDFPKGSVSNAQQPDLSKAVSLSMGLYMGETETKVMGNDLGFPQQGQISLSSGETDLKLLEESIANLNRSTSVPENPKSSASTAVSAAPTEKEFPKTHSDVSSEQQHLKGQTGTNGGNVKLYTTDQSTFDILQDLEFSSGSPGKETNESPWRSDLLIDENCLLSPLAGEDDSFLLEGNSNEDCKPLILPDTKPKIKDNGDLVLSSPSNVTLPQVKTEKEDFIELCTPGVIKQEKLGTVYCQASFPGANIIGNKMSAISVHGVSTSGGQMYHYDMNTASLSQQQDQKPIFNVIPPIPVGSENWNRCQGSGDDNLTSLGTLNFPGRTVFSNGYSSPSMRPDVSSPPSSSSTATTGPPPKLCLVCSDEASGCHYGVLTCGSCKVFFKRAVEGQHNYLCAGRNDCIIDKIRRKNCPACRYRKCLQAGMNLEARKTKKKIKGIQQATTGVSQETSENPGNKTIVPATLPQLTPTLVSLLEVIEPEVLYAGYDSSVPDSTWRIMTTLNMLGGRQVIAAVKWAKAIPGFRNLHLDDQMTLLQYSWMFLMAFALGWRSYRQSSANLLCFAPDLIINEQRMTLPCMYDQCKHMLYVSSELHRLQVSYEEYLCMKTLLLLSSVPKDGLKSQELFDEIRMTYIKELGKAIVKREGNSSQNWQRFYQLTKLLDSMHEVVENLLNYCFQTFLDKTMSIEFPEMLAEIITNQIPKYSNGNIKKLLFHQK
Compound,Potency [1],Potency [2],Potency [3],Potency [4],Potency [5],Potency [6],outcome [7],Potency [8],Potency [9],outcome [10],outcome [11],Potency [12],outcome [13],outcome [14],outcome [15],Potency [16],Potency [17],Potency [18],Potency [19],Potency [20]
Nc1cc(Cl)c(NC2=NCCN2)c(Cl)c1,inactive,inactive,inactive,inactive,inactive,inactive,inactive,inactive,inactive,inactive,inactive,inactive,inactive,inactive,inactive,inactive,inactive,inactive,inactive,inactive
CC12CCC(C[N+](C)(CCC[N+](C)(C)C)C1)C2(C)C (stereo not given),inactive,inactive,inactive,inactive,inactive,inactive,inactive,inactive,inactive,inactive,inactive,inactive,inactive,–,inactive,inactive,inactive,inactive,–,–
C[C@]12O[C@H](C[C@]1(O)CO)n1c3ccccc3c3c4c(c5c6ccccc6n2c5c31)CNC4=O,75 nM (active),inactive,944 nM (active),4.73 µM (active),inactive,3.76 µM (active),inactive,inactive,inactive,inactive,–,inactive,inactive,inactive,inactive,inactive,inactive,inactive,–,–
O=C1c2ccccc2CN2C(=O)c3ccccc3CN12,inactive,inactive,inactive,inactive,inactive,inactive,inactive,inactive,inactive,inactive,–,inactive,inactive,inactive,inactive,inactive,inactive,inactive,inactive,inactive
OCl,inactive,inactive,inactive,inactive,inactive,inactive,inactive,inactive,inactive,inactive,inactive,inactive,inactive,–,inactive,inactive,inactive,–,inactive,–
O=C(O)/C=C/C(=O)Nc1ccc(S(=O)(=O)Nc2nccs2)cc1,inactive,inactive,inactive,inactive,inactive,inactive,inactive,inactive,inactive,inactive,–,inactive,inactive,inactive,inactive,inactive,inactive,inactive,inactive,inactive
O=C(O)c1cc2cc(Cc3cccnc3)ccc2o1,inactive,inactive,inactive,inactive,inactive,inactive,inactive,inactive,inactive,inactive,–,inactive,inactive,inactive,inactive,inactive,inactive,–,inactive,inactive
C=CC1=C(C(=O)O)N2C(=O)[C@@H](NC(=O)/C(=N\O)c3csc(N)n3)[C@H]2SC1 (stereo in doubt),inactive,inactive,inactive,inactive,inactive,inactive,inactive,inactive,–,inactive,inactive,inactive,inactive,inactive,inactive,inactive,inactive,inactive,–,–
C[Se]CC[C@H](N)C(=O)O,inactive,inactive,inactive,inactive,inactive,inactive,inactive,inactive,inactive,inactive,inactive,inactive,inactive,inactive,inactive,–,inactive,inactive,inactive,inactive
CCOc1cc(CC(=O)N[C@@H](CC(C)C)c2ccccc2N2CCCCC2)ccc1C(=O)O,inactive,inactive,inactive,inactive,inactive,inactive,inactive,inactive,inactive,inactive,–,inactive,inactive,inactive,inactive,inactive,inactive,inactive,8.11 µM (active),–
CC(C)[C@H](NC(=O)[C@H](CC(=O)O)NC(=O)[C@H](CCCCN)NC(=O)[C@@H](N)CCCN=C(N)N)C(=O)N[C@@H](Cc1ccc(O)cc1)C(=O)O (H-RKDVY-OH),inactive,inactive,inactive,inactive,inactive,inactive,inactive,inactive,inactive,inactive,inactive,inactive,inactive,–,inactive,inactive,inactive,inactive,inactive,inactive

# — PubChem BioAssay (Tox21)
